Compounds with a hit are over-represented: about 9% of the library has one in this group of screens.
Lamin A splicing – qHTS Assay for Modulators of Lamin A Splicing. HeLa LMNA splicing GFP/RFP minigene ratio, 48 h. Potency, µM (top dose mostly 46.1 µM), for the others: at the top dose ratio change, negative = inhibition, usual class: inhibitors. 200,000 tested, 0.01% active. AID 1487, 2009; active = well fitted inhibition curve with a large enough effect in the signal ratio, with a control signal flat, not every such curve was filed as active; inconclusive = small, poorly fitted or top-dose-only effect, or effect the other way, or a change in a side signal; the % refers to the signal ratio
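Read-out is the ratio of GFP to DsRed2 object intensity, acquired by 488 nm laser-scanning cytometry on HeLa lamin A-EGFP minigene reporter cells. Compound incubation 48 hrs at 37 °C in Opti-MEM with 2% FBS; DMSO 0.5% final.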
KinaseGlo FLuc – Counterscreen for Luciferase (Kinase-Glo TM) Inhibition | Luciferin 4-monooxygenase (Photuris pensylvanica), Q27757 | Kinase-Glo luciferase, ATP luminescence, 8 min | Potency, µM (top dose mostly 38.3 µM), inactives show at the highest dose activity change, negative = inhibition, actives largely listed as inhibitors | 200,000 tested, 0.28% active | AID 1379, 2008; active = well fitted curve in the direction sought with a large enough effect; inconclusive = small, poorly fitted or top-dose-only effect, or another doubt; inactive = no such curve, though single readings can be large; an effect the other way counts as inactive or inconclusive; note: nearly all actives have a fitted effect of over 60% in size
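Recombinant Kinase-Glo luciferase, 10 uM ATP (linear range), luciferin; imidazole pH 7.2 / KCl / MgCl2 / Tween / BSA buffer; 8 min RT; luminescence.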
HPGD inh – qHTS Assay for Inhibitors of HPGD (15-Hydroxyprostaglandin Dehydrogenase); 15-hydroxyprostaglandin dehydrogenase [NAD(+)] (Homo sapiens), P15428; Potency, µM, for inactives: at the top dose activity change, negative = inhibition, hits mostly inhibitors; 150,000 tested, 4.3% active; purified HPGD, NADH fluorescence kinetic, PGE2 substrate
Target sequence (P15428 whole entry, looked up): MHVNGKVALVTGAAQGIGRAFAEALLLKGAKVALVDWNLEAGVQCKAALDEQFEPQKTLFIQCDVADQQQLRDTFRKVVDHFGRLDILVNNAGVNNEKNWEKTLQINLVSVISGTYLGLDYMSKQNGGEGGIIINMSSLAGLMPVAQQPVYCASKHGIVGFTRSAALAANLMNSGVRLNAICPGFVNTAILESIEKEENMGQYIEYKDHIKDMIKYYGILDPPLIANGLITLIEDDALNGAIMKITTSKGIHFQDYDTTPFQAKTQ
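20 nM HPGD preincubated 15 min at room temperature with compound in 50 mM Tris-HCl pH 8, 0.01% Tween 20. Started with 1 mM NAD+ and 30 uM prostaglandin E2; NADH fluorescence (360/450 nm) read 5 times over 30-s intervals, last minus first.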
IMPase Li inh – qHTS Assay for Identifying the Cell-Membrane Permeable IMPase Inhibitors: Potentiation with Lithium; CHO-M1 cells, IP1 TR-FRET (IP-One), carbachol + lithium; Potency, µM (highest dose often 59.4 µM), without a hit: top-dose activity, negative = IMPase inhibition, hits mostly inhibitors; 210,000 tested, 0.35% active; AID 1457, 2008; active = well fitted curve in the direction sought with a large enough effect; inconclusive = small, poorly fitted or top-dose-only effect, or another doubt; inactive = no such curve, though single readings can be large; an effect the other way counts as inactive or inconclusive;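 note: IP1 builds up when IMPase is blocked and the TR-FRET signal falls; plate controls were basal vehicle for no effect and high inhibitor control for full effect; nearly all actives have a fitted effect of over 50% in size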
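Test compounds were applied to CHO-M1 cells previously cultured for 16–30 h at 2000 per well. A small lithium amount accompanied them; after 30 min at 37C, IP1 was quantified by TR-FRET.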
ALDH1A1 block – qHTS Assay for Inhibitors of Aldehyde Dehydrogenase 1 (ALDH1A1) | AID 1030, 2008 | Aldehyde dehydrogenase 1A1 (Homo sapiens), P00352 | Purified ALDH1A1, NADH fluorescence, propionaldehyde substrate | Potency, µM (titrated, usually from 75.3 µM), for inactives: at the top dose activity, negative = inhibition, hits mostly inhibitors | 220,000 tested, 7.3% active;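 note: plate controls were no enzyme wells and a reference inhibitor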
Target sequence (P00352 whole entry, looked up): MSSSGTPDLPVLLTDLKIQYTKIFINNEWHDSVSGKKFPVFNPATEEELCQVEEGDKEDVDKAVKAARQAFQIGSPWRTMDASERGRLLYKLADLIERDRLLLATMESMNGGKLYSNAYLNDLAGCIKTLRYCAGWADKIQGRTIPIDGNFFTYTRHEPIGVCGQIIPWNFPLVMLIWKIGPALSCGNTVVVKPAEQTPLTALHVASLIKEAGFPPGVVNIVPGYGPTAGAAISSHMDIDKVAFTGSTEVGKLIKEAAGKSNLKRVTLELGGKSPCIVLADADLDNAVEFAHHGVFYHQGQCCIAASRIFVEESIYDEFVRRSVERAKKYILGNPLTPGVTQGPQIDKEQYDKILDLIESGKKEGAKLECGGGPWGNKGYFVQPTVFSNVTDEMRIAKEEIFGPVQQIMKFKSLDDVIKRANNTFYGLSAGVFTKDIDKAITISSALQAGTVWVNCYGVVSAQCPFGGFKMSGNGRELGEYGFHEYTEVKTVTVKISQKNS
The depositor's hits bear a star; ! = repeats disagree; [ ] = remark or other dose. Unless noted, calls come from the whole dose curve; as a rule, active = well fitted inhibition curve with a large enough effect (not every such curve was filed as active); inconclusive = small, poorly fitted or top-dose-only effect, or another doubt; inactive = no such curve, though single readings can be large or run the other way. Unless noted, % is set by controls: 0 for no effect and ±100 for the full control effect; potency is the fitted concentration of half-maximal effect.

For O=C(C(Cc1ccccc1)n1cccc1)N1CCN(Cc2ccccc2)CC1 (stereo not drawn) the results were Lamin A splicing -8.8%, KinaseGlo FLuc 2.7%, HPGD inh -1.3%, IMPase Li inh 22.9%[38.3 µM] and ALDH1A1 block inconclusive.
For COC(=O)Cn1c(=NC(=O)c2nc3ccccc3s2)sc2cc(S(N)(=O)=O)ccc21 the results were Lamin A splicing -14.0%, KinaseGlo FLuc -3.9%, HPGD inh inconclusive, IMPase Li inh -4.7% and ALDH1A1 block inconclusive.
Screening Cc1ccc2nc(NC(=S)NC(=O)c3ccc(OC(C)C)cc3)sc2c1 returned Lamin A splicing inconclusive, KinaseGlo FLuc 3.0%, HPGD inh 10µM*, IMPase Li inh 2.1%[38.3 µM] and ALDH1A1 block 18.9µM*.
For CCOC(=O)c1c(C)c(C(=O)N2CCCCCC2)c(C)n1CC the results were Lamin A splicing -14.2%, KinaseGlo FLuc -2.4%, HPGD inh 12.6µM*, IMPase Li inh 22.2%[38.3 µM] and ALDH1A1 block 0.1%.
`Cn1cccc1C(=O)OCC(=O)N1CC(=O)Nc2ccccc21` gave Lamin A splicing -23.3%[46 µM], KinaseGlo FLuc 1.7%, IMPase Li inh 3.5% and ALDH1A1 block -5.3%.
For COc1ccc(N2CCN(C(=O)CCCOc3cc(=O)n(C)c4ccccc34)CC2)cc1 the results were Lamin A splicing -5.2%, KinaseGlo FLuc -2.9%, HPGD inh -1.6%, IMPase Li inh -0.5%[38.3 µM] and ALDH1A1 block 0.9%.
`O=c1c(-c2nc3ccccc3s2)cccn1Cc1ccc(Cl)c(Cl)c1` gave Lamin A splicing -6.5%, KinaseGlo FLuc 6.2%, HPGD inh inconclusive, IMPase Li inh -5.9%[38.3 µM] and ALDH1A1 block inconclusive.
`COc1ccc(CCNC(=O)COC(=O)/C=C/c2ccc(OC)c(OC)c2)cc1` gave Lamin A splicing -8.4%, KinaseGlo FLuc -0.1%, HPGD inh inconclusive, IMPase Li inh 2.2% and ALDH1A1 block -8.3%.
`O=C(CCCCCN1C(=O)c2ccccc2C1=O)NCc1ccco1` gave Lamin A splicing 2.5%, KinaseGlo FLuc -0.6%, HPGD inh 11.2µM*, IMPase Li inh -1.8%[38.3 µM] and ALDH1A1 block -5.0%.
`Cc1ccc(Cn2nc(C)c(NC(=O)CCCn3nc([N+](=O)[O-])c(Cl)c3C)c2C)cc1` gave Lamin A splicing -4.7%, KinaseGlo FLuc 1.8%, HPGD inh -2.9%, IMPase Li inh 6.6% and ALDH1A1 block inconclusive.
Screening Cc1ccc(NC(=O)CN(C)C2CCCCC2)cc1Br returned KinaseGlo FLuc -1.0%, IMPase Li inh 11.9% and ALDH1A1 block 28.2µM*.
COc1ccc(C(=O)N2CCC3(CCCN(Cc4ccccc4OC)C3)CC2)cc1 was read as KinaseGlo FLuc -3.1%, HPGD inh -2.8%, IMPase Li inh 19.2% and ALDH1A1 block 0.8%.
CCOC(=O)Cn1cnc2c(nnn2Cc2ccc(Cl)cc2)c1=O was read as Lamin A splicing 6.4%, KinaseGlo FLuc -5.3%, HPGD inh -12.8%, IMPase Li inh -4.6%[38.3 µM] and ALDH1A1 block -6.4%.
For Nn1c(Cc2cccc3ccccc23)nnc1SCCOc1ccc(Br)cc1 the results were Lamin A splicing inconclusive, KinaseGlo FLuc -2.4%, HPGD inh 14.1µM*, IMPase Li inh 4.2% and ALDH1A1 block inconclusive.
For Cn1cccc1/C=N/N1CCN(c2ccccc2)CC1 the results were Lamin A splicing 3.5%[46 µM], KinaseGlo FLuc 0.7%, IMPase Li inh 18.4% and ALDH1A1 block 14.1µM*.
Cc1cc(C(=O)COC(=O)c2cc(O)c3ccccc3c2O)c(C)n1CC1CCCO1 (stereo not drawn) was read as KinaseGlo FLuc 0.6%, IMPase Li inh 10.4% and ALDH1A1 block 28.2µM*.
`O=C(/C=C/c1ccccc1)NC(NC(=S)Nc1cc(Cl)ccc1Cl)C(Cl)(Cl)Cl` (stereo not drawn) gave Lamin A splicing 4.5%[0.0737 µM], KinaseGlo FLuc 1.8%, HPGD inh -7.9%, IMPase Li inh -1.0%[38.3 µM] and ALDH1A1 block 22.4µM*.
`COC(=O)c1ccc(CN2CCN(CC=C(C)C)C(CCO)C2)cc1` (stereo not drawn) gave Lamin A splicing 19.7%[46 µM], KinaseGlo FLuc 1.0%, IMPase Li inh 0.8% and ALDH1A1 block 20µM*.
`Cc1ccc(-c2nn(-c3ccccc3)cc2C2SCC(=O)N2Cc2ccccc2)o1` (stereo not drawn) gave Lamin A splicing -4.4%, KinaseGlo FLuc -0.4%, HPGD inh inconclusive, IMPase Li inh 26.2%[38.3 µM] and ALDH1A1 block 28.2µM*.
CN(CC(=O)N1CCCc2c1c(=O)oc1ccc(O)cc21)Cc1ccccc1 was read as Lamin A splicing -2.0%, KinaseGlo FLuc 1.7%, HPGD inh -14.7%, IMPase Li inh 4.6% and ALDH1A1 block 12.6µM*.
`CCOc1cccc(/C(O)=C2/C(=O)C(=O)N(Cc3cccnc3)C2c2ccco2)c1` (stereo not drawn) gave Lamin A splicing 10.9%, KinaseGlo FLuc -0.8%, HPGD inh -5.7%, IMPase Li inh -9.4%[38.3 µM] and ALDH1A1 block -7.8%.
CCOC(=O)c1cnc(N2CCN(C(=O)OCC)CC2)[nH]c1=O was read as IMPase Li inh 5.7% and ALDH1A1 block -6.1%.
`Cc1cccc(Nc2nc3c(s2)CCCC3)c1` gave Lamin A splicing inconclusive, KinaseGlo FLuc -4.6%, HPGD inh -13.4%, IMPase Li inh 23.3% and ALDH1A1 block 20µM*.
Screening O=C(CSc1nnc(-c2ccco2)n1Cc1ccccc1)c1ccc(F)cc1 returned Lamin A splicing 0.9%, KinaseGlo FLuc -6.2%, HPGD inh 25.1µM*, IMPase Li inh 10.4%[38.3 µM] and ALDH1A1 block 3.98µM*.
For CN(CCN1CCc2ccccc2C1)Cc1nc(Cc2ccccc2F)no1 the results were ALDH1A1 block -5.6%.
Screening c1ccc(-c2csc(Nc3ccc4c(c3)OCCO4)n2)cc1 returned Lamin A splicing inconclusive, KinaseGlo FLuc -11.7%, HPGD inh -20.8%, IMPase Li inh -2.7%[38.3 µM] and ALDH1A1 block 23.8µM*.
CCOC(=O)C1=C(c2ccccc2)N=C2SCC(=O)N2C1c1ccc(OC)c(OC)c1 (stereo not drawn) was read as Lamin A splicing -8.0%, KinaseGlo FLuc -1.5%, HPGD inh -14.5%, IMPase Li inh 14.5%[38.3 µM] and ALDH1A1 block 11.9%.
`COc1ccc(NC(=S)Nc2cc(-c3ccccc3)[nH]n2)cc1Cl` gave Lamin A splicing inconclusive, KinaseGlo FLuc 3.3%, HPGD inh -28.8%, IMPase Li inh -5.5% and ALDH1A1 block 10µM*.
`CC(=O)c1cc(NC(=O)c2cccc(C(F)(F)F)c2)c(=O)oc1C` gave KinaseGlo FLuc -3.7%, IMPase Li inh 18.9% and ALDH1A1 block 3.55µM*.
For CC1CCCN(C(=O)C2CCN(S(=O)(=O)c3cccc4cccnc34)CC2)C1 (stereo not drawn) the results were Lamin A splicing 1.8%, KinaseGlo FLuc -0.1%, HPGD inh 14.1µM*, IMPase Li inh 30.2%[38.3 µM] and ALDH1A1 block inconclusive.
`CCOC(=O)C(=O)C1(C(=O)OCC)Oc2cc(OC)cc(OC)c2C(=O)C1c1ccccc1` (stereo not drawn) gave Lamin A splicing -7.9%, KinaseGlo FLuc -1.5%, HPGD inh -10.4%, IMPase Li inh -3.6% and ALDH1A1 block 10µM*.

Source: PubChem BioAssay (National Center for Advancing Translational Sciences (NCATS))
